PubChem BioAssay
Calls of active or inactive are those of the source. Unless noted, the rule behind the calls is not given here.

What was measured:
[1] = resazurin metabolic signal in HepG2 cells – cell-based, resazurin fluorescence, 24 h, PK04 Diversity Set, profiling panel (AID 1172); conditions: HepG2 viability, higher = more signal; note: test concentration not given here
[2] = budding yeast growth changes without added modifier – OD600, strain BY4716, 24 h, basal condition, primary screen (AID 1173); conditions: S. cerevisiae BY4716 growth, OD600, 24 h; higher = more signal, called active from +8 up or from −8 down
[3] = viability profiling in MM1S myeloma cells – cell-based, resazurin fluorescence, basal, 24 h, PK04 Diversity Set, profiling panel (AID 1174); conditions: higher = more signal, called active from +8 up or from −8 down;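 note: MM1S multiple myeloma cell line; test concentration not given here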
[4] = molecular target: Dihydroorotate dehydrogenase (quinone), mitochondrial (Plasmodium falciparum (isolate 3D7)) (UniProt Q08210); test: inhibition of P. falciparum DHODH – biochemical, C-terminal His tag, absorbance 600 nm, primary screen (AID 1175); conditions: PfDHODH enzyme, DCIP absorbance 600 nm; higher = more signal, called active from +8 up or from −8 down;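 note: recombinant parasite enzyme with a five histidine tag at its C terminus; test concentration not given here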
[5] = inhibition of PAO1 biofilm formation – strain PAO1, LB-PBS medium, absorbance 600 nm, primary screen (AID 1176); note: test concentration not given here; conditions: P. aeruginosa PAO1 growth/biofilm, A600, 12 h; higher = more signal
[6] = growth modulation of vineyard yeast isolate – strain RM11-1a, OD600, basal, 24 h, primary screen (AID 1177);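 note: cultures grown under basal conditions with no added stressor; test concentration not given here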; conditions: S. cerevisiae RM11-1a growth, OD600, 24 h; higher = more signal, called active from +8 up or from −8 down
[7] = growth of efflux-deficient E. coli DRC39 – strain DRC39, OD650, 24 h, E. coli filamentation inducers, primary screen (AID 1178);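 note: growth measured as culture turbidity by optical density at 650 nm; test concentration not given here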; conditions: E. coli DRC39 acrAB, higher = more signal, called active from +8 up or from −8 down
[8] = growth of efflux-deficient E. coli DRC39 – strain DRC39, OD650, 48 h, E. coli filamentation inducers, primary screen (AID 1179);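 note: screen aims at cell division blockers that make cells filament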; conditions: E. coli DRC39 delta-acrAB growth, higher = more signal, called active from +8 up or from −8 down
[9] = viability profiling in RPMI8226 myeloma cells – cell-based, resazurin fluorescence, basal, 24 h, PK04 Diversity Set, profiling panel (AID 1180); conditions: higher = more signal;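 note: RPMI8826 multiple myeloma cell line at 5000 cells per well; test concentration not given here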
[10] = molecular target: E3 ubiquitin-protein ligase XIAP (Homo sapiens) (UniProt P98170); test: small molecules binding XIAP protein – biophysical, small-molecule microarray, fluorescence 635 nm, primary screen (AID 1181); conditions: higher = more signal;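 note: score merges 667 nm emission and signal to noise over triplicate slides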
Sequence of E3 ubiquitin-protein ligase XIAP (Homo sapiens) (P98170 whole entry, looked up): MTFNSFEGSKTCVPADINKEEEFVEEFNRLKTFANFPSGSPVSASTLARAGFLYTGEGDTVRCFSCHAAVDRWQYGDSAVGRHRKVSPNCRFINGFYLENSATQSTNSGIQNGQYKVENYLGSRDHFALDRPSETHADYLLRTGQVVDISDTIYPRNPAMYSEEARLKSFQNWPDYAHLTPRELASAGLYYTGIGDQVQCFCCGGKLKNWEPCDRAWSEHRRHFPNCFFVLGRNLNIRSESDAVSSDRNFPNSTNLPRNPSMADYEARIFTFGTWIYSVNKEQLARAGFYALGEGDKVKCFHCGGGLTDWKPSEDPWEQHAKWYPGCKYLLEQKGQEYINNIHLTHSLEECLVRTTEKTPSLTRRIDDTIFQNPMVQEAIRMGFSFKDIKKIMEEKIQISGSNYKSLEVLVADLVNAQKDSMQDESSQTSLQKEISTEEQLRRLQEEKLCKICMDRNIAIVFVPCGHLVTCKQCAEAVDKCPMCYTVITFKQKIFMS

Sequence of Dihydroorotate dehydrogenase (quinone), mitochondrial (Plasmodium falciparum (isolate 3D7)) (Q08210 whole entry, looked up): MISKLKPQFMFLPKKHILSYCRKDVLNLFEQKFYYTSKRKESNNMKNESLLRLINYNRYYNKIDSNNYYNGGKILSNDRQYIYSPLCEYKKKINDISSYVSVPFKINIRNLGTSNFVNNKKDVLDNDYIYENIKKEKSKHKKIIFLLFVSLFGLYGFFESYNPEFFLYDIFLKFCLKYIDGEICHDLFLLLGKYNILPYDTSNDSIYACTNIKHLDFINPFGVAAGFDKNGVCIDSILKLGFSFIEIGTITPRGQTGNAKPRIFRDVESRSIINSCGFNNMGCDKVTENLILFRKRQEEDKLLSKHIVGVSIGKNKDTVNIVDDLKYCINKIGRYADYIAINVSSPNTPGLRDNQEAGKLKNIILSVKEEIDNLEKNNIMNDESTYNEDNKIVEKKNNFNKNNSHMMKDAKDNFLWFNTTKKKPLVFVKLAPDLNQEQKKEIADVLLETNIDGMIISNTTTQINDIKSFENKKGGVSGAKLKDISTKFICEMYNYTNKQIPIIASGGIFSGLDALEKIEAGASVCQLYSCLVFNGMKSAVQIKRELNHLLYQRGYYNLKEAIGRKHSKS

SMILES | z-score [1] | z-score [2] | z-score [3] | composite z-score [4] | z-score [5] | z-score [6] | z-score [7] | z-score [8] | z-score [9] | composite z-score [10]
COC(=O)[C@@]1(Cc2ccc(F)cc2)[C@H]2c3cc(C(=O)N4CCCC4)n(CCSCCO)c3C[C@H]2CN1C(=O)c1ccccc1 | -0.704 | 1.54 (inactive) | -0.526 (inactive) | 0.289 (inactive) | 0.855 (inactive) | 1.3 (inactive) | -0.405 (inactive) | -0.317 (inactive) | -0.546 | 0.0378
COC(=O)[C@]1(Cc2ccccc2N=[N+]=[N-])N=C(c2ccc(OCCCO)cc2)O[C@@H]1c1ccccc1CN=[N+]=[N-] | -4.43 | 1.24 (inactive) | -8.15 (active) | 1.71 (inactive) | 1.16 (inactive) | 1.94 (inactive) | -0.307 (inactive) | -0.609 (inactive) | -7.07 | -0.0277
CC(C)(C)OC(=O)CC[C@@]1(C(=O)N2CCOCC2)N=C(c2ccc(OCCCO)cc2)O[C@@H]1c1ccccc1CN=[N+]=[N-] | -0.538 | -0.295 (inactive) | -0.383 (inactive) | -0.405 (inactive) | 0.342 (inactive) | -0.423 (inactive) | -0.294 (inactive) | -0.0909 (inactive) | -0.365 | 0.0345
C=C1C(=O)C=C2CN(C(=O)c3ccccc3)[C@@](Cc3ccc(F)cc3)(C(=O)OC)[C@@H]12 | -6.48 | -11.8 (active) | -9.98 (active) | -1.67 (inactive) | 0.439 (inactive) | -2.19 (inactive) | 0.322 (inactive) | -1.8 (inactive) | -7.28 | 0.154
O=C(O)C1=CC[C@H]2C(=O)N(c3ccccc3)C(=O)[C@@H]12 | -0.0581 | 1.53 (inactive) | -0.849 (inactive) | 0.609 (inactive) | 0.477 (inactive) | 1.6 (inactive) | -0.897 (inactive) | -0.453 (inactive) | -1.24 | 0.997
CN(C)C(=O)[C@]1(CCS(=O)(=O)c2ccccc2)N=C(c2ccc(OCCCO)cc2)O[C@@H]1c1ccccc1CN=[N+]=[N-] | 1.46 | 0.705 (inactive) | 0.273 (inactive) | 0.37 (inactive) | 0.743 (inactive) | 0.3 (inactive) | 0.293 (inactive) | -0.373 (inactive) | -0.0461 | 0.558
CC(C)c1ccc(NN2C(C(O)C3CCCCC3)C=CC3C(=O)N(c4ccccc4)C(=O)C32)cc1 (stereo not given) | -0.454 | -0.618 (inactive) | -1.12 (inactive) | -0.74 (inactive) | 1.52 (inactive) | 0.409 (inactive) | -0.148 (inactive) | 0.51 (inactive) | -0.675 | 0.0471
C=C(C(=O)CC[C@@H](OC(=O)c1cccnc1)c1cccc(OCCO)c1)C(C)C | 0.38 | -0.58 (inactive) | -0.667 (inactive) | -1.33 (inactive) | 0.33 (inactive) | -1.3 (inactive) | 0.863 (inactive) | 0.816 (inactive) | -1.34 | 0.127
CCOC(=O)C[C@H]1[C@H](OC(=O)c2ccccc2-c2ccccc2)[C@@H](NC(=O)CC(C)C)c2cc(OCCCO)ccc2N1C(=O)c1ccccc1 | 0.928 | -1.04 (inactive) | 0.351 (inactive) | -0.6 (inactive) | 0.13 (inactive) | -0.71 (inactive) | 1.51 (inactive) | 0.973 (inactive) | -0.503 | 0.0412
O=C(c1ccccc1)N1Cc2ccccc2C[C@@]2(N=C(c3ccc(OCCCO)cc3)O[C@H]2c2ccccc2)C1=O | -1.51 | 0.728 (inactive) | -3.22 (inactive) | 0.23 (inactive) | 1.49 (inactive) | 1.39 (inactive) | 0.0557 (inactive) | -0.469 (inactive) | -3.73 | 0.0797
COC(=O)[C@H](Cc1ccccc1)N1CC(C)(OC)O[C@@H](Cc2ccccc2)[C@H]1/C=C/C1CC1 (stereo not given in full) | 0.0905 | -0.968 (inactive) | -0.32 (inactive) | 0.512 (inactive) | -0.532 (inactive) | 0.815 (inactive) | -0.311 (inactive) | 0.215 (inactive) | -0.249 | 0.0583
CN1C(=O)C2C=CC(C(O)COCc3ccccc3)N(Nc3ccc([N+](=O)[O-])cc3[N+](=O)[O-])C2C1=O (stereo not given) | -0.473 | -2.33 (inactive) | -0.407 (inactive) | -0.42 (inactive) | 0.558 (inactive) | 0.288 (inactive) | -0.143 (inactive) | -0.445 (inactive) | -0.143 | 0.12
C=C(COC)/C(=C/C[C@@H](OC(C)=O)c1cccc(OCCO)c1)c1cnc2ccccc2c1 | -0.469 | -7.06 (inactive) | -0.732 (inactive) | -7.29 (inactive) | 0.203 (inactive) | 0.179 (inactive) | -0.672 (inactive) | -0.303 (inactive) | -0.311 | 0.133
CCCC=C(CCC)[C@@H](NC(=O)c1ccc(C(=O)OC)cc1)c1ccc(C(=O)OC)cc1 | -0.179 | 1.24 (inactive) | -0.64 (inactive) | 0.138 (inactive) | 1.1 (inactive) | 1.55 (inactive) | -1.1 (inactive) | -0.486 (inactive) | -0.358 | 0.0627
Cc1ccc(S[C@]2(C(=O)NCCN3CCOCC3)CC(=O)N(C(C)C)[C@@H]2c2ccc(CO)cc2I)cc1 | 0.124 | -3.26 (inactive) | -2.29 (inactive) | -2.11 (inactive) | 0.553 (inactive) | -2.93 (inactive) | 1.16 (inactive) | 1.65 (inactive) | -1.83 | -0.0304
COC(=O)C(CC#Cc1ccc2c(c1)[C@]1(C(=O)N2)[C@H](C(=O)NC[C@H](O)c2ccccc2)[C@H]2C(=O)O[C@H](c3ccccc3)[C@H](c3ccccc3)N2[C@@H]1c1ccc(O)cc1)C(=O)OC | 0.155 | 0.455 (inactive) | 0.515 (inactive) | -5.06 (inactive) | 1.05 (inactive) | 0.518 (inactive) | -0.196 (inactive) | -0.556 (inactive) | -0.464 | 0.076
CC[C@@H]1C=C(C(=O)O)[C@H](c2cccc(Cl)c2)N1S(=O)(=O)c1ccc(C)cc1 | -0.722 | -0.423 (inactive) | -0.869 (inactive) | -0.831 (inactive) | -0.184 (inactive) | -0.285 (inactive) | -0.647 (inactive) | -0.55 (inactive) | -1.89 | 1.12
NCCCCCCNC(=O)[C@@H]1C[C@@H]2C(=O)NCC(=O)N2[C@@H]1c1cccc(OCCO)c1 | -0.903 | -0.277 (inactive) | 0.717 (inactive) | -0.775 (inactive) | -0.0617 (inactive) | -0.121 (inactive) | 0.295 (inactive) | 0.976 (inactive) | 0.438 | -0.213
CO[C@H]1O[C@H](CO)[C@@H](OC(=O)Nc2ccccc2)[C@@H]2OC(=O)[C@@H](Cc3ccccc3)C/C=C/C[C@H](Cc3ccccc3)C(=O)O[C@@H]12 | -0.472 | 0.153 (inactive) | -2.22 (inactive) | -1.38 (inactive) | 0.0126 (inactive) | 1.04 (inactive) | -0.409 (inactive) | 0.582 (inactive) | -0.381 | 0.381
COCCCNC(=O)[C@@]1(Cc2ccccc2I)c2ccccc2C(=O)N(Cc2ccccc2OC)[C@H]1c1ccc(CO)cc1 | -0.831 | -0.366 (inactive) | -0.0499 (inactive) | 0.671 (inactive) | 0.18 (inactive) | 1.06 (inactive) | -0.033 (inactive) | -0.113 (inactive) | 0.317 | 0.0506
COCCOC(=O)N1C(=O)[C@@]2(c3cc(C#CCNC(N)=O)ccc31)[C@H](C(N)=O)[C@H]1C(=O)O[C@H](c3ccccc3)[C@H](c3ccccc3)N1[C@@H]2c1ccc(O)cc1 | 0.296 | -0.156 (inactive) | -0.477 (inactive) | 0.303 (inactive) | 1.01 (inactive) | 0.532 (inactive) | 0.769 (inactive) | 1.33 (inactive) | -0.392 | -0.245
C=CCNC(=O)[C@H]1[C@@H]2C(=O)O[C@@H](c3ccccc3)[C@@H](c3ccccc3)N2[C@@H](c2ccc(OCCO)cc2)[C@]12C(=O)N(C(=O)OCCOC)c1ccc(C#CCC(C(=O)OC)C(=O)OC)cc12 | -0.181 | 1.71 (inactive) | -0.374 (inactive) | 0.0899 (inactive) | 1.5 (inactive) | 2.76 (inactive) | 0.321 (inactive) | 0.475 (inactive) | -1.31 | 0.0899
[N-]=[N+]=NCc1ccccc1C[C@@]1(C(N)=O)N=C(c2ccc(OCCCO)cc2)O[C@@H]1c1ccccc1N=[N+]=[N-] | 0.304 | -1.35 (inactive) | -1.32 (inactive) | 0.474 (inactive) | 2.28 (inactive) | 0.0193 (inactive) | 0.207 (inactive) | -0.893 (inactive) | -0.644 | 0.0871
COC(=O)[C@@]1(Cc2ccc(F)cc2)[C@H]2c3cc(C(=O)N(C)C)n(CCF)c3C[C@H]2CN1C(=O)c1ccccc1 | 0.0085 | 0.0276 (inactive) | -0.182 (inactive) | -0.54 (inactive) | 0.7 (inactive) | -0.5 (inactive) | 0.783 (inactive) | 0.459 (inactive) | 0.034 | 0.179
C=CCNC(=O)[C@@H]1[C@H]2C(=O)O[C@H](c3ccccc3)[C@H](c3ccccc3)N2[C@H](c2ccc(OCCO)cc2)[C@@]12C(=O)Nc1ccc(C#CC3=CCCCC3)cc12 | -0.411 | 0.899 (inactive) | -2.16 (inactive) | 0.106 (inactive) | 2.29 (inactive) | 2.01 (inactive) | -0.972 (inactive) | -0.563 (inactive) | -2.96 | -0.178
